# High-throughput results: PubChem BioAssay, University of Kansas High Throughput Screening Laboratory
# mHTT CaM bind: disrupts binding of mutant huntingtin to calmodulin | P42858 | AlphaScreen His-mHTT/GST-CaM binding, luminescence | inhibition, % at 15 µM | 3.6% of 190,000 active | AID 1671202
# Pf apPOL block: Pf-apPOL DNA polymerase inhibition | inhibition, % at 10 µM | Recombinant Pf-apPOL, molecular beacon fluorescence, 1.5 h | 0.25% of 210,000 active | AID 1794808
# Hits are given with their value; – = inactive; · = no result given. Most compounds without a hit are left out; they make up all but 3.5% or so of the library. No stated cut-off is given here; in the data, active means inhibition above about 50%; inactive means the rest.
SMILES,mHTT CaM bind,Pf apPOL block
CCC(C(=O)Nc1cccc(C)n1)c1ccccc1 (centres undefined),–,–
CSc1nnc2c(n1)OC(c1ccc(Br)s1)Nc1ccccc1-2 (centres undefined),57.0,–
CN(Cc1ccccc1)C(=O)c1cc2cn(C3CC3)cc2s1,95,–
CC(C)(C)C(=O)N1CCCC(c2ccnc(Nc3cccc(F)c3)n2)C1 (centres undefined),78,–
COc1ccc(CNC(=O)CN2C(=O)C3CCCN3C(=O)c3cccc(C)c32)cc1 (centres undefined),–,–
c1coc(CN2CCCCC2c2nncn2CC2CC2)c1 (centres undefined),–,–
Fc1ccc(Nc2ncc3c(n2)CCN(Cc2ccc4c(c2)OCCO4)C3)cc1,–,–
O=C(COc1ccc(Cl)cc1Cl)Nc1ccccc1F,–,–
O=C(Nc1nc(-c2ccco2)cs1)c1csc(-c2cnccn2)n1,–,75.5
CC(=O)Nc1ccc(SCCN2CCN(CCc3ccccc3)CCC2=O)cc1,–,–
CCOc1ccc(CNC(=O)c2cc3c(s2)CCN(C(C)=O)C3)cc1,–,–
CCOc1cc(/C=C2\C(=O)ON=C2C)cc(Cl)c1OCc1cccc(F)c1,87,–
Clc1ccc(-c2cc3n(c2)CCn2cccc2-3)cc1Cl,100,–
Cc1ccc(NC(=O)C2CC(=O)N(CCc3c[nH]c4ccc(F)cc34)C2)cc1C (centres undefined),–,–
c1cncc(-c2noc(C3CCCCN3Cc3ccco3)n2)c1 (centres undefined),–,–
CCCN1C(=O)Cc2cc(C(=O)N3CCN(c4cccc(C)c4)CC3)ccc21,–,–
CCOc1ccccc1C(=O)N1CCN(c2ccc(Cl)cc2)CC1,–,–
COc1ccc(C(=O)Nc2nnc(C3CC(=O)N(c4ccccc4)C3)o2)cc1 (centres undefined),–,–
CCCn1c(=O)c(N2CCN(C(=O)c3cccc(F)c3)CC2)nc2ccccc21,–,–
O=C1CCCC2=C1C(c1cccc(Cl)c1)C1C(=O)c3ccccc3C1=N2 (centres undefined),–,–
Cc1cc(C2CCCCC2)ccc1O,–,–
O=C1Nc2ccc(Br)cc2/C1=C/C1CC=CCC1 (centres undefined),51,–
COCC(=O)NC(c1ccccc1)c1cc(Cl)c2cccnc2c1O (centres undefined),100,–
CCn1cc(Cl)c(C(=O)N2CCCC3(C2)Nc2ccccc2NC3=NC(C)(C)C)n1 (centres undefined),–,–
O=c1/c(=C/c2ccccc2O)sc2n1CN(c1ccc(Cl)cc1)CN=2,–,51
SMILES,mHTT CaM bind,Pf apPOL block
Cc1nc2c(C(=O)NCc3ccccc3)c[nH]n2c(=O)c1Cl,–,73
COCCN=C1Nc2ccccc2NC12CCCN(C(=O)c1ccccc1Cl)C2 (centres undefined),–,–
O=C(NCCC1=CCCCC1)C1CC(=O)N(c2ccc(F)c(Cl)c2)C1 (centres undefined),–,–
CN(CCc1ccccc1)c1cc2c(c3c1ccn3C)C1CCC2C1 (centres undefined),75,–
O=C(Nc1nc(-c2ccc(Cl)c(Cl)c2)cs1)c1cccnc1,–,–
COc1cc(C=C2SC(=S)N(c3ccc(O)c(C(=O)O)c3)C2=O)cc(OC)c1OC,65.9,–
NNc1nc(-c2ccccc2)cs1,57.5,–
C=C(C)COc1ccc2c(=O)c(Oc3ccccc3OCC)c(C)oc2c1,–,–
CCN(CC)c1ccc(Nc2nc(-c3ccccc3)cs2)cc1,80,–
O=C(Nc1ccc2c(N3CCCCC3)ncnc2c1)c1ccccc1,–,–
CCOc1ccccc1C(=O)N1CCC2(CC1)NC(=O)N(Cc1ccc(Cl)cc1)C2=O,55.0,–
CCC1(C)OC(=O)N(CCNC(=O)c2ccnn2C)C1(C)O (centres undefined),–,–
COc1ccc(CNC(=O)C2(c3ccc(NC(=O)C(C)C)cc3)CCCCC2)cc1,–,–
O=C(Oc1ccc(Br)cc1C1SCCS1)c1ccc([N+](=O)[O-])o1,·,–
O=C(O)Cn1c2ccccc2c2nnc(SCC(=O)Nc3cccc(Br)c3)nc21,–,–
NS(=O)(=O)c1ccc(Nc2nc(-c3ccc(Cl)c(Cl)c3)cs2)cc1,100,–
O=C(COc1ccc(F)cc1)N1CCC(CCOc2ccncc2)CC1,–,–
N#CC(N)=C(C#N)N=Cc1cccs1,·,–
Cc1ccc(-c2nc(C=Nc3ccc(I)cc3C)c(O)o2)cc1,–,–
CCn1cc(CC(=O)N2CCN(c3ccccc3)CC2)c2cccnc21,–,–
COc1ccccc1CC(=O)N1CCCC1c1ccc(C)cc1 (centres undefined),–,–
